Screens deposited in PubChem BioAssay by National Center for Advancing Translational Sciences (NCATS).
The sample as a whole holds a higher share of hits than the screen did.
KDM5B inhibitor = inhibitors of human KDM5B histone demethylase | 220,000 tested, 2.6% active | AID 1347165 | Q9UGL1 | Potency, µM (doses to about 57.7 µM), hits mostly inhibitors | KDM5B demethylase, FDH-coupled NADH fluorescence (FDH is formaldehyde dehydrogenase); active = well fitted inhibition curve with a large enough effect; also: 0% is about no effect; nearly all actives have a fitted effect of over 70% in size
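Here, H3K4me3 peptide (12.5 µM in substrate mix) is demethylated by KDM5BΔAP, 200 nM final, after 10 min compound exposure. Formaldehyde product is coupled through FDH (0.25 U/mL in mix) to NADH fluorescence; 30-min ΔRFU feeds dose-response curves.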
* marks the source's active call; other numbers are inactive results; i = inactive. Potency is read from the fitted curve at half-maximal effect.

SMILES	KDM5B inhibitor
COc1ncccc1-c1nccc2c(=O)cc(-c3ccncc3)oc12	i
CCn1c2c(c(=O)n1-c1ccccc1)CCN(C(=O)c1ccc(Cl)cc1)C2	i
COc1ccccc1N1CCCc2ncc(C(=O)N3CC[S+](=O)([O-])CC3)cc21	i
CCN(CC)S(=O)(=O)c1ccc(NC(=O)CN(c2ccc(F)c(Cl)c2)S(C)(=O)=O)cc1	i
COc1ccccc1-c1nnc([C@H]2CCN(CC3CCCCC3)C2)o1	35µM*
C[N+](C)(N)Cc1ccccc1	i
N#CC1(NC(=O)CSc2ccc(C(F)(F)F)cn2)CCCCCC1	i
CSCc1ccc(C(=O)NCc2ccco2)cc1	i
O=C(Cc1cccc(F)c1)N1CCC2(CC1)CN(c1ncccn1)CC2CO (configuration not stated)	22µM*
COc1ccccc1OC(=O)COc1ccc(C)cc1Br	i
CC(C)c1ccc(C(C)NC(=O)Cc2cccs2)cc1 (configuration not stated)	i
COc1ccc(CCNC(=O)c2c(C)noc2-c2ccc(OC(F)(F)F)cc2)cc1	i
OCC1CNCCC12CCN(Cc1ccc3ccccc3c1)CC2 (configuration not stated)	i
COc1ccc(CCc2nc3nccc(-c4cccs4)n3n2)cc1	i
CCC(C(=O)NCc1ccc(OC)cc1)c1ccccc1 (configuration not stated)	i
CC(C)NC(=O)c1onc(-c2ccc(Cl)cc2)c1[C@H](C)O	i
O=C(COC(=O)c1ccc(Cl)cc1)c1ccc([N+](=O)[O-])cc1	i
COc1ccc(-c2nc3cc(C)ccc3cc2CN2CCCC(O)C2)cc1OC (configuration not stated)	i
Cc1nc2ccc(-c3nc(C4CCOC4)no3)cc2s1 (configuration not stated)	i
O=C1NC2(CCCN([S+](=O)([O-])c3cccc(C(F)(F)F)c3)C2)COc2ccccc21 (configuration not stated)	35µM*
C[S+](=O)([O-])c1cccc(NC(=O)c2cnc3n2CCN(CCc2ccccc2)CC3)c1	i
CCCc1noc(-c2ccn3c(CNC(=O)c4ccoc4)nnc3c2)n1	i
COc1ccc(-c2nc3c(c(-c4ccccc4)n2)CN(C(=O)C(C)(C)C)CC3)cc1	i
O=C1NCc2ccccc2CC12CCCN2Cc1ccc(O)cc1O (configuration not stated)	89µM*
O=c1oc2ccccc2c(N2CCCC2)c1NS(=O)(=O)c1ccc(Br)cc1	i
SMILES	KDM5B inhibitor
Cc1cccc(N/N=C/c2ccc(F)c(F)c2)c1	i
Cc1cc(C)c2oc(C(=O)Nc3nnc(SCc4ccc(F)cc4)s3)cc(=O)c2c1	i
O=C(COc1ccccc1)Nc1nn2cc(-c3ccccc3)nc2s1	i
O=C(Nc1ccccc1-c1ccccc1)c1cc(F)cc(F)c1	i
COc1cccc(-c2cc(-c3cccc(OC)c3)[nH]n2)c1	i
Cc1ccsc1CNC(=O)c1cnccn1	i
CN(C)C[C@@H]1CN(c2ncccn2)C[C@H]1NC(=O)c1cnn(C)c1	28µM*
COc1cccc(-c2ccc(C(=O)NCCCn3ccnc3C(C)C)cn2)c1	28µM*
Cc1ccnc(NC(=O)C2CC(=O)N(Cc3ccccc3)C2)c1 (configuration not stated)	i
CCCOCCCNC(=O)c1c(C)noc1-c1ccc(C(C)(C)C)cc1	i
O=[S+]([O-])(c1ccncc1)c1nnn2c1nc(N1CCC(F)CC1)c1ccccc12	i
Cc1ccc(CNC(=O)c2c(C)sc3ccn(CC(C)C)c(=O)c23)o1	25µM*
Cc1c(-c2ccccc2)[nH]c2c(CNC(=O)C3=NN(C)C(=O)CC3)cc(Cl)cc12	i
O=C(O)c1ccc(F)c(Cl)c1	i
c1ccc(CN2CCC[C@H]2c2nc(-c3ccnc(N4CCOCC4)c3)no2)cc1	35µM*
O=C(NCCC1CCN(C(=O)Nc2cc(F)cc(F)c2)CC1)c1ccc(F)cc1	i
COCc1cnc2c(c1SCc1cc(OC)cc(OC)c1)c(=O)n(C)c(=O)n2C	i
O=C(O)Cn1ccc2cc(OCCc3cccc(-c4ccc(F)cc4)c3)cnc21	40µM*
CCc1c(C)sc(NC(=O)/C=C/c2c(F)cccc2Cl)c1C#N	i
NC(N)=NC(N)=Nc1ccc(Br)cc1	i
O=C(c1cccc2nccnc12)N1CCOC(C(F)(F)F)C1 (configuration not stated)	i
CCc1c(C(=O)c2[nH]c(C)c(C(C)=O)c2C)oc2ccc(F)cc12	i
CC(C)c1ccc(NC(=O)O[C@@H]2CO[C@H]3[C@@H]2OC[C@@H]3NS(=O)(=O)Cc2ccccc2)cc1	i
O=C(c1cccc(Cl)c1)N1CCC2(CC1)N=C(c1ccc(Br)cc1)NO2	i
COc1cccc([C@@H]2CN(C(=O)c3n[nH]c4c3CCCC4)C[C@H]2C(=O)O)c1	i
SMILES	KDM5B inhibitor
CC(=O)Nc1ccccc1OCC(=O)NC(C)C(C)C (configuration not stated)	i
CCOc1ccccc1C(=O)N1CCN(c2cc(-c3ccc(F)cc3)[nH]n2)CC1	i
COc1cc(F)ccc1-c1nc(-c2c(C)noc2C)cc2[nH]c(C)cc12	35µM*
O=C(C[C@H]1NC(=O)c2ccccc2NC1=O)Nc1ccc(C(F)(F)F)cc1	i
Cc1cc(C)n2c(Nc3ccc(C(C)C)cc3)c(-c3ccsc3)nc2n1	i
O=C(/C=C/c1ccccc1)NCc1ccc2c(c1)OCO2	i
CNC(=O)[C@@H]1CN(C(=O)c2cc(OC)cc(OC)c2)C[C@H]1COC	i
O=C(N[C@H]1CCN2C(=O)c3cc(-c4ccsc4)ccc3NC(=O)[C@@H]2C1)c1cccs1	22µM*
CN(C)C(CNC(=O)CCc1ncc(-c2ccccc2F)o1)c1ccco1 (configuration not stated)	i
Cc1ccc2nc(NC(=O)CCn3c(=O)n(C)c4ccccc43)sc2c1	i
Cc1oc2cc(OS(C)(=O)=O)ccc2c(=O)c1Oc1ccccc1Br	i
c1ccc(-n2nnnc2CNc2cccc3c2CCCC3)cc1	i
Cc1noc(C)c1-c1cc2cc(CO)oc2c(NCC2CCOCC2)n1	32µM*
COc1ncc(-c2ccnc(-c3nnc(C)n3-c3ccccc3)c2)cn1	i
Cn1cc2c3c(cccc31)CN(C(=O)c1ccccc1Br)CC2	i
Cc1ccc(C(=O)N2CCC3(CC2)CC(c2cccc(C(F)(F)F)c2)=NO3)cc1	i
FC(F)(F)c1cccc(NC(=S)NCCC(c2ccccc2)c2ccccc2)c1	i
O=C(O)CCNC1CC1	i
CCOc1ccc(NC(=O)c2cccc(Nc3ccnc(-c4ccc(F)cc4)n3)c2)cc1	i
COc1ccc(Cl)cc1-c1cc2c(cn1)CN(Cc1cccnc1)CCN2	32µM*
NC(=O)C1CCCN(Cc2ccc(-c3cnc4c(OCc5ccccc5)nccn34)cc2)C1 (configuration not stated)	28µM*
O=C1c2c(nc(CNCc3cccnc3)n2Cc2ccccc2)NCCN1Cc1cccc(Cl)c1	i
O=C(Cc1ccccc1Cl)N1CCC(c2nc3c(nnn3Cc3ccccc3)c(=O)[nH]2)CC1	i
COC(=O)c1sccc1NC(=O)N1CCCC1c1noc(COc2ccc(F)cc2)n1 (configuration not stated)	32µM*
